The supplement of paper PMC10681739

These sequences were tested against T1, ETS1 (UniProt P14921) (assay: ETS1 binding intensity (PBM fluorescence), ETS1 alone (arbitrary fluorescence units); higher = stronger binding). Details: ETS1 concentration 1 nM; RUNX1 concentration 0 nM.
T1 sequence: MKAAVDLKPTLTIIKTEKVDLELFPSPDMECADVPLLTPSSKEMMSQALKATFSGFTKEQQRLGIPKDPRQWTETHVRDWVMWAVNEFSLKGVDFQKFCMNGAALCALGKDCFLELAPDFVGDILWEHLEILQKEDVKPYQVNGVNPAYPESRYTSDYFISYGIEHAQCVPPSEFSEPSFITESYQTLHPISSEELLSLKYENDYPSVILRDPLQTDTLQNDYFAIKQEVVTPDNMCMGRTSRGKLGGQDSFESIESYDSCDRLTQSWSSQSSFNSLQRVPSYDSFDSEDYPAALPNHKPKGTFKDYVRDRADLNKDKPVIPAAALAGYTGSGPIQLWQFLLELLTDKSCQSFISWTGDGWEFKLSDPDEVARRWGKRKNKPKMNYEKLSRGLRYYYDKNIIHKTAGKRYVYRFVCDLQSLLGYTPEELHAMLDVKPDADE
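For RUNX1 binding intensity (PBM fluorescence) in presence of ETS1, normalised to RUNX1-only experiment in this document: Full-length recombinant human ETS1 or RUNX1 bound to double-stranded 36-bp genomic probes on microarrays, detected by protein-specific primary antibody and Alexa488 secondary, spot fluorescence as median of four replicate spots.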

Question: TTTCGAGAAAACCGGAAGTGCGTGGTCACGCCCCGC was tested. Which ETS1 binding intensity did it give?
Answer: The ETS1 binding intensity was 29400.

Question: TGAAGTACTAGTCAAGGATGTGGTTTTACATAGCAG was tested. Which ETS1 binding intensity did it give?
Answer: The ETS1 binding intensity was 586.

Question: For GAATGGCGGATGTGGCTGGGGAGAGAAAGCCGCAGA, which ETS1 binding intensity is on record?
Answer: Its ETS1 binding intensity is 914.

Question: With CCCGCTCACGCCGGAAGTGGTTTGCGTTTTCAAGAT as the sequence, how does the ETS1 binding intensity read?
Answer: Its ETS1 binding intensity is 14400.

Question: How did the ETS1 binding intensity turn out when TCTAAATCACTTCCTGTTACAGAAACCACAGGCCTG was run?
Answer: Its ETS1 binding intensity is 4300.

Question: TCATTTCCTCTGGTGTTATTGTGTTGTGGTTTTAAG was tested. Which ETS1 binding intensity did it give?
Answer: The ETS1 binding intensity was 417.

Question: For GGCAGGAAAGAGCTGATGCATTTCAACCGCAGCCTG, which ETS1 binding intensity is on record?
Answer: Its ETS1 binding intensity is 520.

Question: With GACCGAGAGGAAGCAGCAAGGATCCTGCGGTTCCAG as the sequence, how does the ETS1 binding intensity read?
Answer: The ETS1 binding intensity was 505.

Question: Which ETS1 binding intensity does the source give for TGATGCACTTCCTGAGGGCCCGCATGTGGTAAACAC here?
Answer: Its ETS1 binding intensity is 495.

Question: How did the ETS1 binding intensity turn out when CAGAGCCAAACATGCGGAAGTGGTTACGTGTACTAG was run?
Answer: The ETS1 binding intensity was 3280.

Question: For TTTATCATGAATGCAGGATGTGGGCAGACTCACAGC, which ETS1 binding intensity is on record?
Answer: The ETS1 binding intensity was 2590.

Question: Which ETS1 binding intensity does the source give for AACAGACAGGATGTGGCCTCTGCCAAAACCACCATC here?
Answer: The ETS1 binding intensity was 3250.

Question: Which ETS1 binding intensity does the source give for ATGCCTTCTTCCAGAGGATGTGGTCGCTACTAGTGG here?
Answer: Its ETS1 binding intensity is 1320.

Question: How did the ETS1 binding intensity turn out when GAAGGAAGTGGAGACAGTAAGGGGAAACCACAAACC was run?
Answer: Its ETS1 binding intensity is 1060.

Question: How did the ETS1 binding intensity turn out when GCCGGCGGCCGGAAGTCTATCCCGCAGAAGCGCAGC was run?
Answer: Its ETS1 binding intensity is 9360.

Question: How did the ETS1 binding intensity turn out when AGCTCAATTTCCTGGCGTGTAACATGGCCACAAGGG was run?
Answer: Its ETS1 binding intensity is 827.

Question: CCACGTCCACAAAGGAAACCGCGGCCTGCCCGGGGA was tested. Which ETS1 binding intensity did it give?
Answer: The ETS1 binding intensity was 512.

Question: ACACCTCAGGAAGTGGCAGAGACCACAACAAGTCAG was tested. Which ETS1 binding intensity did it give?
Answer: Its ETS1 binding intensity is 701.

Question: With TCTTGAGGGTCAGGATGTGGTGAGGCCAGAGAAGGC as the sequence, how does the ETS1 binding intensity read?
Answer: The ETS1 binding intensity was 951.

Question: With CTCATTGACAGGAAGTCTAACCACAGGCTTAGGCCC as the sequence, how does the ETS1 binding intensity read?
Answer: The ETS1 binding intensity was 3730.

Question: With GCGCCCTCCAGGAAACGCCGCGGTTTACTGTCTGCC as the sequence, how does the ETS1 binding intensity read?
Answer: Its ETS1 binding intensity is 1120.

Question: CCGCCGCGACACTTCCGGCGGCCACCACAGGGTATT was tested. Which ETS1 binding intensity did it give?
Answer: Its ETS1 binding intensity is 2700.

Question: How did the ETS1 binding intensity turn out when ACAATAACAGGAAGTGGTGGGGACTGCGGTGACCTG was run?
Answer: Its ETS1 binding intensity is 4750.

Question: For GACACAAGAACAGCAGGATGTGGTCAGAGGCGTCGT, which ETS1 binding intensity is on record?
Answer: The ETS1 binding intensity was 2610.

Question: For CAAGCCAACATCCTGACAGTTTAGAAACCACAGGAG, which ETS1 binding intensity is on record?
Answer: The ETS1 binding intensity was 464.

The sequences below were run against RUNX1 (UniProt Q01196) (assay: RUNX1 binding intensity (PBM fluorescence) in presence of ETS1, normalised to RUNX1-only experiment (arbitrary fluorescence units); higher = stronger binding). Details: RUNX1 concentration 2 nM; ETS1 concentration 25 nM.
Method: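 Cooperative gcPBM on 36-bp genomic probes with neighbouring ETS1 and RUNX1 sites. Recombinant human RUNX1 (2 nM) was incubated alone or with ETS1 (25 nM) and detected with anti-RUNX1 antibody plus Alexa488 secondary. Values are medians over 4 replicate spots; the RUNX1+ETS1 data were normalised to the RUNX1-only data. The probes sit in constant array flanks that are not printed.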

Chain of RUNX1 (Q01196 whole entry): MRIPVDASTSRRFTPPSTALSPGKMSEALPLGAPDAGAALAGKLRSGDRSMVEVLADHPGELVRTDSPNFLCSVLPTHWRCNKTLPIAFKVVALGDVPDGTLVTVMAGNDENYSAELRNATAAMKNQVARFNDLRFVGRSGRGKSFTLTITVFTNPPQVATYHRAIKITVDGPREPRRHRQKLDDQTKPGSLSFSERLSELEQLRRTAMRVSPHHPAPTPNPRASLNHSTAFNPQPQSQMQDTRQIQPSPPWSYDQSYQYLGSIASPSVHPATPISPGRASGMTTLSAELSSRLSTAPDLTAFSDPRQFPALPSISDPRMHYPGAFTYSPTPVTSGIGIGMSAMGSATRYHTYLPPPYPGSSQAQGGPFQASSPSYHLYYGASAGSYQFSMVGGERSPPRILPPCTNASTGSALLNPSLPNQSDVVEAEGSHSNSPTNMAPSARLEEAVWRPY

Question: TACCTAGACCCTTTCCGCCCTTACCGCGGCCAGACA was tested. Which RUNX1 binding intensity did it give?
Answer: The RUNX1 binding intensity was 1410.

Question: With GGGGGAGCAAGCGCCTTCCGCGGTCGCTGGGGGGAG as the sequence, how does the RUNX1 binding intensity read?
Answer: The RUNX1 binding intensity was 812.

Question: For TTTCGAGAAAACCGGAAGTGCGTGGTCACGCCCCGC, which RUNX1 binding intensity is on record?
Answer: Its RUNX1 binding intensity is 1670.

Question: For TGAAGTACTAGTCAAGGATGTGGTTTTACATAGCAG, which RUNX1 binding intensity is on record?
Answer: Its RUNX1 binding intensity is 1340.

Question: With GAATGGCGGATGTGGCTGGGGAGAGAAAGCCGCAGA as the sequence, how does the RUNX1 binding intensity read?
Answer: Its RUNX1 binding intensity is 2610.

Question: AGCTTCCGAGTCTGTTGTGGAGTGGGAACCGCGACT was tested. Which RUNX1 binding intensity did it give?
Answer: The RUNX1 binding intensity was 1020.

Question: How did the RUNX1 binding intensity turn out when TTTCTTCTGATCTTCCTCCCCGCACGTCTGCACAGG was run?
Answer: The RUNX1 binding intensity was 1020.

Question: Which RUNX1 binding intensity does the source give for CCCGCTCACGCCGGAAGTGGTTTGCGTTTTCAAGAT here?
Answer: The RUNX1 binding intensity was 7390.

Question: Which RUNX1 binding intensity does the source give for TTGATTGGAGCAGGATGTGGTCAGAACAGTATGCAG here?
Answer: Its RUNX1 binding intensity is 4860.

Question: How did the RUNX1 binding intensity turn out when TCTAAATCACTTCCTGTTACAGAAACCACAGGCCTG was run?
Answer: Its RUNX1 binding intensity is 4430.

Question: For GAAACGTCACCCAGAGGAAACCCACAAGGGGCGTGG, which RUNX1 binding intensity is on record?
Answer: The RUNX1 binding intensity was 836.

Question: How did the RUNX1 binding intensity turn out when TCATTTCCTCTGGTGTTATTGTGTTGTGGTTTTAAG was run?
Answer: The RUNX1 binding intensity was 3040.

Question: Which RUNX1 binding intensity does the source give for GGCAGGAAAGAGCTGATGCATTTCAACCGCAGCCTG here?
Answer: Its RUNX1 binding intensity is 1040.

Question: TGACACCAGCCCTGAGGATGTGGTTCATCCTCCCAC was tested. Which RUNX1 binding intensity did it give?
Answer: Its RUNX1 binding intensity is 817.

Question: For GACCGAGAGGAAGCAGCAAGGATCCTGCGGTTCCAG, which RUNX1 binding intensity is on record?
Answer: The RUNX1 binding intensity was 875.

Question: For TGATGCACTTCCTGAGGGCCCGCATGTGGTAAACAC, which RUNX1 binding intensity is on record?
Answer: The RUNX1 binding intensity was 1480.

Question: How did the RUNX1 binding intensity turn out when GACAATGAGCGCACAGGATGTGGTTTGGCGGCAGGG was run?
Answer: The RUNX1 binding intensity was 3690.

Question: With CCCATTTCCGAGAGTGGCAGGGCTGGGCGCGGTGGG as the sequence, how does the RUNX1 binding intensity read?
Answer: The RUNX1 binding intensity was 1420.

Question: Which RUNX1 binding intensity does the source give for CAGAGCCAAACATGCGGAAGTGGTTACGTGTACTAG here?
Answer: The RUNX1 binding intensity was 1900.

Question: How did the RUNX1 binding intensity turn out when TTTATCATGAATGCAGGATGTGGGCAGACTCACAGC was run?
Answer: Its RUNX1 binding intensity is 1280.

Question: Which RUNX1 binding intensity does the source give for AACAGACAGGATGTGGCCTCTGCCAAAACCACCATC here?
Answer: The RUNX1 binding intensity was 2310.

Question: How did the RUNX1 binding intensity turn out when ATGCCTTCTTCCAGAGGATGTGGTCGCTACTAGTGG was run?
Answer: The RUNX1 binding intensity was 868.

Question: GAAGGAAGTGGAGACAGTAAGGGGAAACCACAAACC was tested. Which RUNX1 binding intensity did it give?
Answer: Its RUNX1 binding intensity is 1190.

Question: For CCCGGCCCAGGAAACTTCAGACTTCACCGCAGCTTC, which RUNX1 binding intensity is on record?
Answer: The RUNX1 binding intensity was 1030.

Question: With CAACCCAAGGGGATGTGCTCACTGCGGTGAGGAGGC as the sequence, how does the RUNX1 binding intensity read?
Answer: Its RUNX1 binding intensity is 893.

Question: GCCGGCGGCCGGAAGTCTATCCCGCAGAAGCGCAGC was tested. Which RUNX1 binding intensity did it give?
Answer: Its RUNX1 binding intensity is 1900.

Question: How did the RUNX1 binding intensity turn out when AGCTCAATTTCCTGGCGTGTAACATGGCCACAAGGG was run?
Answer: Its RUNX1 binding intensity is 1390.

Question: With CCACGTCCACAAAGGAAACCGCGGCCTGCCCGGGGA as the sequence, how does the RUNX1 binding intensity read?
Answer: The RUNX1 binding intensity was 1590.

Question: How did the RUNX1 binding intensity turn out when ACACCTCAGGAAGTGGCAGAGACCACAACAAGTCAG was run?
Answer: Its RUNX1 binding intensity is 1620.

Question: Which RUNX1 binding intensity does the source give for CGGCGCGGCGGACGTTGCTGCGGTAGGACGTGCCCG here?
Answer: Its RUNX1 binding intensity is 875.

Question: With TCTTGAGGGTCAGGATGTGGTGAGGCCAGAGAAGGC as the sequence, how does the RUNX1 binding intensity read?
Answer: The RUNX1 binding intensity was 1420.

Question: How did the RUNX1 binding intensity turn out when ACTCACACCACGGAAACTGCGGCTCGGCAGGCTGAG was run?
Answer: Its RUNX1 binding intensity is 885.

Question: CTCATTGACAGGAAGTCTAACCACAGGCTTAGGCCC was tested. Which RUNX1 binding intensity did it give?
Answer: The RUNX1 binding intensity was 6750.

Question: Which RUNX1 binding intensity does the source give for GCGCCCTCCAGGAAACGCCGCGGTTTACTGTCTGCC here?
Answer: The RUNX1 binding intensity was 1910.

Question: How did the RUNX1 binding intensity turn out when CCGCCGCGACACTTCCGGCGGCCACCACAGGGTATT was run?
Answer: The RUNX1 binding intensity was 2500.

Question: How did the RUNX1 binding intensity turn out when ACAATAACAGGAAGTGGTGGGGACTGCGGTGACCTG was run?
Answer: The RUNX1 binding intensity was 3340.

Question: Which RUNX1 binding intensity does the source give for GACACAAGAACAGCAGGATGTGGTCAGAGGCGTCGT here?
Answer: The RUNX1 binding intensity was 3510.

Question: How did the RUNX1 binding intensity turn out when CAAGCCAACATCCTGACAGTTTAGAAACCACAGGAG was run?
Answer: The RUNX1 binding intensity was 1300.

Question: Which RUNX1 binding intensity does the source give for TAAATCGGAAACTCGCCGCTCAGCCCGCAGCCGCCG here?
Answer: The RUNX1 binding intensity was 808.
